Hits are enriched below; roughly 2.4% of the tested compounds scored in any of these assays.
D2 ag-1: D2 dopamine receptor (human) agonism. P14416. HEK293 T-REx D2 cells, calcium flux agonist mode. activation, % at 2 µM. actives 0.53% (n = 340,000);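 active = activation over 3 SD above normal in the single-dose calcium agonist read, cut at about 30% in these data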; also: 0% is about no effect
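HEK293 Trex D2 cells, tetracycline-induced, o/n 30 C 5% CO2; no-wash Ca dye, RT 30–90 min; 10-cycle baseline, 23 nl cpd added, kinetic Ca read 180 s; agonist hits = positive Ca response.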
D2 antagonist: antagonists of human D2 dopamine receptor; P14416; HEK293 TREx D2 cells, calcium flux, dopamine EC80; inhibition, % at 10 µM; actives 2% (n = 340,000); AID 485344; in the data active = inhibition above about 30%; inactive = below that, where a call was filed; also: 0% is about no effect
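Read-out: kinetic calcium fluorescence (1 cycle/s) in inducible HEK293 T-REx D2 cells after an EC80 dopamine addition that followed 180 s compound preincubation. Loss of the dopamine response indicates antagonism.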
D2 PAM-1: D2 dopamine receptor (human) potentiation | P14416 | HEK293 T-REx D2, calcium flux, EC20 dopamine potentiation | potentiation, % at 10 µM | actives 0.34% (n = 340,000) | AID 485347;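 active = potentiation over 3 SD above the plate norm, cut at about 30% in these data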; also: 0% is about no effect
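Cells plated with tetracycline inducer and held overnight at 30 C; calcium dye loaded 30–90 min at room temperature; baseline taken, compound added and read 180 s; EC20 dopamine then added and read 180 s.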
D2 ag-2: agonists of human D2 dopamine receptor (beta-arrestin); actives 0.084% (n = 360,000); activation, % (no concentration beside the values); DiscoveRx PathHunter D2 beta-arrestin, luminescence, 90 min; 100% = 57 uM dopamine signal; in the data active = activation above about 40%; inconclusive = between about 15% and that limit
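DiscoveRx PathHunter D2 beta-arrestin cells (2,100/well) attached overnight, then compound-stimulated 90 min at 37 C in HBSS/10 mM HEPES/0.1% Tween-20 buffer; beta-galactosidase complementation read by luminescence after 1 h at ambient temperature. Dopamine 57 uM final (EC100) as control.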
D2 PAM-2: human D2 receptor positive allosteric modulation; actives 0.23% (n = 360,000); P14416; AID 624464; potentiation, % (concentration not given with the values); DiscoveRx D2 beta-arrestin cells, luminescence, 90 min; 100% = 57 uM dopamine signal; in the data active = potentiation above about 50%; inconclusive = mostly about 30% to 49%
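D2 cells co-treated with compound plus 50 nM dopamine (EC20) for 90 min at 37 deg C to detect potentiation. Beta-arrestin recruitment was read as enzyme-fragment luminescence after 1 h at ambient temperature. Full response was set by 57 uM dopamine.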
D3 arrestin ag: activates human D3 dopamine receptor beta-arrestin recruitment; shares compounds with D2 ag-1; DiscoveRx D3 beta-arrestin cells, luminescence, 90 min; Potency, µM (series often up to 76.9 µM), for the others: at the highest dose activation, actives largely listed as activators; actives 4% (n = 2,300);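 also: potency is read from the fitted curve at half-maximal effect; 100% = dopamine control response; nearly all actives have a fitted effect of over 70% in size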
Target sequence (P35462 whole entry, looked up): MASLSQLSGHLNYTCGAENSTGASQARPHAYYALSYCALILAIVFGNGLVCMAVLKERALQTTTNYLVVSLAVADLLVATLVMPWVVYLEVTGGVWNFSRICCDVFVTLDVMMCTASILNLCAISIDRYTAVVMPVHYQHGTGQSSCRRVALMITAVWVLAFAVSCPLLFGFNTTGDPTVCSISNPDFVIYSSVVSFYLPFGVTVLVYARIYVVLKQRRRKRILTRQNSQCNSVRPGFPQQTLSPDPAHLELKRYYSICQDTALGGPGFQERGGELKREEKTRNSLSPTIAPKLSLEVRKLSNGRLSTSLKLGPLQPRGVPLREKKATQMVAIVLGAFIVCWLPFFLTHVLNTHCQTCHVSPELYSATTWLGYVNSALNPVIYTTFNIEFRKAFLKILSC
D2 ag-3: activates human D2 dopamine receptor in D3 counterscreen; shares compounds with D2 ag-1; DiscoveRx PathHunter D2 beta-arrestin, luminescence, 90 min; response scale: percent relative to full dopamine signal; Potency, µM (doses to about 76.9 µM), for inactives: top-dose activation, actives largely listed as activators; actives 5.9% (n = 2,300); also: potency is read from the fitted curve at half-maximal effect; % of control where 0% means no effect; nearly all actives have a fitted effect of over 70% in size
The depositor's hits bear a star; ? = inconclusive; . = no result shown; ! = not confirmed by another sample. Unless noted, calls follow the shape of the dose curve; as a rule, active = well fitted activation curve with a large enough effect; inconclusive = small, poorly fitted or top-dose-only effect; inactive = flat fitted curve, though single readings scatter.

SMILES | D2 ag-1 | D2 antagonist | D2 PAM-1 | D2 ag-2 | D2 PAM-2 | D3 arrestin ag | D2 ag-3
COC(=O)C1=C(c2ccc(-c3ccccc3)c(F)c2)C[C@@H]2CC[C@H]1N2C(=O)N1CCCCC1 | 1 | -5 | -4 | -1 | -17 | -9% | 11%
Cc1cc(C)cc(N2C(=O)NC(=O)/C(=C\c3cccn3-c3ccc(Cl)cc3)C2=O)c1 | 0 | 38* | 9 | 1 | -7 | . | .
O=[N+]([O-])c1cccc(O)c1 | 0 | 36* | 11 | -3 | -4 | -4% | 0%
CC(=O)OC1(c2ccccc2)CCN(C2CCCCC2)CC1C (stereo not given) | 67* | 53* | -20 | 8 | -3 | 12% | 18%
COc1ccc(CN2CCN(Cc3ccccc3OC)CC2)cc1 | 0 | -5 | 1 | -3 | -22 | . | .
COC(=O)C1=C(c2ccc(F)cc2OCc2ccccc2)C[C@@H]2CC[C@H]1N2C(=O)NCc1ccccc1Br | 0 | -6 | -15 | -12 | -10 | -11% | -3%
CCCC12CN3CC(C)(CN(C1)C3c1ccccn1)C2=O (stereo not given) | 0 | . | 6 | . | . | . | .
COc1ccccc1N1CCN(Cc2ccccc2)CC1 | 31* | 97* | -19 | 2 | -67 | -10% | -2%
NC(Cc1ccc(F)cc1)c1csc(Nc2ncccn2)n1 (stereo not given) | . | . | . | -4 | -6 | . | .
O=C(CCN1C(=O)COc2ccccc21)N1CCC2(CC1)OCCO2 | 56* | 0 | -19 | 1 | 0 | -8% | -4%
O=C(CNC(=O)c1ccc(Cl)cc1)Nc1ccc(Br)cc1C(=O)c1ccccc1 | -1 | 34* | -21 | 1 | -18 | . | .
CC1=NN=C(c2ccc(N)cc2)c2cc3c(cc2C1)OCO3 | 1 | -1 | -1 | 70* | 28 | . | .
Cc1ccccc1CN1C(=O)CN=C(c2ccccc2)c2cc(Cl)ccc21 | 2 | . | -12 | . | . | . | .
Cc1cccc(N2C(=O)NC(=O)/C(=C\C=C\c3ccco3)C2=O)c1 | 10 | 14 | 3 | 1 | -9 | -25% | -4%
CCSc1nnc(NC(=O)c2cccn(Cc3ccc(Cl)cc3)c2=O)s1 | 1 | . | -5 | . | . | . | .
COC(=O)C1=C(c2ccccc2OCc2ccccc2)C[C@@H]2CC[C@H]1N2C(=O)NCc1ccc(OC)c(OC)c1 | 0 | 8 | 6 | -2 | -1 | -1% | -1%
Cc1ccccc1Cn1cccc(C(=O)Nc2cc(Cl)ccc2C#N)c1=O | . | . | -12 | . | . | . | .
Fc1ccc2c(c1)nnn2C1CCN(Cc2ccccc2)CC1 | 1 | 82* | -26 | -3 | -37 | . | .
CCN1CC=C(c2c[nH]c3ccccc23)CC1 | 0 | 83* | -21 | -3 | -38 | . | .
CC1(C)CSC(=NCc2ccccc2)N1 | 73* | 56* | -17 | -2 | -8 | . | .
CN1C(=O)CC(c2ccccc2)Nc2ccccc21 (stereo not given) | 0 | -5 | -1 | -3 | 1 | -7% | -4%
CCOc1ccc2nc(NC(=O)c3cccn(Cc4ccccc4Cl)c3=O)sc2c1 | 1 | . | -4 | . | . | . | .
COc1ccccc1N1CCN(Cc2cc(C)c(C)cc2O)CC1 | . | . | . | -5 | -19 | . | .
CCOC(=O)C1(CCc2ccccc2)CCN(Cc2cccc3cnccc23)CC1 | 2 | -19 | -7 | 0 | -10 | . | .
CC(=O)N1CCC2(CC1)CC(=O)c1cc(OCC(=O)N3CCN(C)CC3)ccc1O2 | 0 | -4 | -3 | -1 | -5 | . | .
CC[C@@H](CO)NC(=O)[C@@H]1C=C2c3cccc4c3c(cn4C)C[C@H]2N(C)C1 | 54*! | 47* | -18 | 14 | -21 | ? | 27%
